# Source: PubChem BioAssay AID1159580 (chemical genetic matrix, 2015)
# Where “and” joins values, the source holds several entries; their conditions need not be identical. Equal values may be shown once. Among all 5,500 compounds or so, about 2,000 (36%) were called active. Roughly 18% stayed inconclusive and do not appear here. Some of the results follow. Unmarked numbers belong to inactive results. Cut-off read from the data, not from the text of the source: active = normalized growth mostly below about 0.91 (no sharp cut-off); inconclusive = no clear call, values can overlap the other calls; inactive = mostly above about 0.92.
# Assay: chemical genetic growth profiling, strain panel (AID 1159580);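 note: tested at 20 µM; growth read once vehicle control cultures reached saturation at 30 °C; 1 = growth at the plate median or of vehicle wells; lower values mean less growth of the strain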
# Conditions: S. cerevisiae deletion strains, growth OD
smiles,measurement,setting,value
CC1=CC(=O)c2ccccc2C1=O,normalized growth,"locus YAL013W, strain DEP1, hits give low values",0.0548 (active)
same,normalized growth,"locus YAL021C, strain ccr4, hits give low values",1.02
same,normalized growth,"locus YAL026C, strain drs2, hits give low values",0.903 (active)
same,normalized growth,"locus YAL030W, strain snc1, hits give low values",1.02
same,normalized growth,"locus YBL061C, strain skt5, hits give low values",1.03
same,normalized growth,"locus YBR009C, strain hhf1, hits give low values",0.757 (active)
same,normalized growth,"locus YBR021W, strain FUR4, hits give low values",0.0857 (active)
same,normalized growth,"locus YBR023C, strain chs3, hits give low values",0.999
same,normalized growth,"locus YBR171W, strain sec66, hits give low values",1.03
same,normalized growth,"locus YBR229C, strain ROT2, hits give low values",0.076 (active)
same,normalized growth,"locus YBR231C, strain swc5, hits give low values",0.955
same,normalized growth,"locus YBR279W, strain paf1, hits give low values",0.971
same,normalized growth,"locus YCL011C, strain gbp2, hits give low values",0.864 (active)
same,normalized growth,"locus YCL016C, strain dcc1, hits give low values",0.933
same,normalized growth,"locus YCL029C, strain bik1, hits give low values",0.0624 (active)
same,normalized growth,"locus YCL061C, strain MRC1, hits give low values",0.932
same,normalized growth,"locus YCL069W, strain vba3, hits give low values",0.967
same,normalized growth,"locus YCR088W, strain abp1, hits give low values",1.03
same,normalized growth,"locus YDL005C, strain med2, hits give low values",1.03
same,normalized growth,"locus YDL035C, strain GPR1, hits give low values",0.0512 (active)
same,normalized growth,"locus YDL040C, strain nat1, hits give low values",1.03
same,normalized growth,"locus YDL074C, strain BRE1, hits give low values",0.108 (active)
same,normalized growth,"locus YDL101C, strain DUN1, hits give low values",0.0567 (active)
same,normalized growth,"locus YDL134C, strain PPH21, hits give low values",0.046 (active)
same,normalized growth,"locus YDL185W, strain tfp1, hits give low values",0.0717 (active)
same,normalized growth,"locus YDL192W, strain arf1, hits give low values",0.0585 (active)
same,normalized growth,"locus YDR001C, strain nth1, hits give low values",1.04
same,normalized growth,"locus YDR069C, strain doa4, hits give low values",1.03
same,normalized growth,"locus YDR101C, strain arx1, hits give low values",0.0639 (active)
same,normalized growth,"locus YDR137W, strain rgp1, hits give low values",0.916
same,normalized growth,"locus YDR150W, strain NUM1, hits give low values",0.0617 (active)
same,normalized growth,"locus YDR159W, strain sac3, hits give low values",0.983
same,normalized growth,"locus YDR162C, strain NBP2, hits give low values",0.054 (active)
same,normalized growth,"locus YDR195W, strain ref2",1.3 [resistant] (active)
same,normalized growth,"locus YDR297W, strain sur2, hits give low values",0.988
same,normalized growth,"locus YDR318W, strain mcm21, hits give low values",0.0603 (active)
same,normalized growth,"locus YDR334W, strain swr1, hits give low values",1.01
same,normalized growth,"locus YDR335W, strain msn5, hits give low values",1.01
same,normalized growth,"locus YDR388W, hits give low values",0.0538 (active)
same,normalized growth,"locus YDR392W, strain spt3, hits give low values",0.539 (active)
same,normalized growth,"locus YDR502C, strain sam2, hits give low values",0.059 (active)
same,normalized growth,"locus YEL003W, strain gim4, hits give low values",0.938
same,normalized growth,"locus YEL037C, strain rad23, hits give low values",0.994
same,normalized growth,"locus YEL061C, strain CIN8 (second series), hits give low values",1.02
same,normalized growth,"locus YEL061C, strain CIN8, hits give low values",0.0492 (active)
same,normalized growth,"locus YER015W, strain faa2, hits give low values",0.971
same,normalized growth,"locus YER016W, strain bim1, hits give low values",1.02
same,normalized growth,"locus YER110C, hits give low values",0.0711 (active)
same,normalized growth,"locus YER111C, strain swi4, hits give low values",1.02
same,normalized growth,"locus YER155C, strain BEM2 (second series), hits give low values",0.993
same,normalized growth,"locus YER155C, strain BEM2, hits give low values",0.076 (active)
same,normalized growth,"locus YER167W, strain BCK2, hits give low values",0.0494 (active)
same,normalized growth,"locus YFR010W, strain ubp6, hits give low values",0.989
same,normalized growth,"locus YGL078C, strain dbp3, hits give low values",0.294 (active)
same,normalized growth,"locus YGL086W, strain mad1, hits give low values",0.0543 (active)
same,normalized growth,"locus YGL167C, strain pmr1, hits give low values",1.04
same,normalized growth,"locus YGL173C, strain kem1, hits give low values",0.987
same,normalized growth,"locus YGL227W, strain vid30, hits give low values",0.974
same,normalized growth,"locus YGL240W, strain doc1, hits give low values",0.871 (active)
same,normalized growth,"locus YGL248W, strain PDE1, hits give low values",0.0439 (active)
same,normalized growth,"locus YGL253W, strain hxk2, hits give low values",0.887 (active)
same,normalized growth,"locus YGR078C, strain PAC10, hits give low values",0.0487 (active)
same,normalized growth,"locus YGR135W, strain pre9, hits give low values",0.0619 (active)
same,normalized growth,"locus YGR229C, strain SMI1, hits give low values",0.0566 (active)
same,normalized growth,"locus YGR252W, strain gcn5, hits give low values",0.168 (active)
same,normalized growth,"locus YHR013C, strain ard1, hits give low values",1.17 [resistant] (active)
same,normalized growth,"locus YHR027C, strain rpn1, hits give low values",0.997
same,normalized growth,"locus YHR030C, strain SLT2, hits give low values",0.0463 (active) and 0.306 (active)
same,normalized growth,"locus YHR079C, strain IRE1 (second series), hits give low values",0.0572 (active)
same,normalized growth,"locus YHR079C, strain IRE1, hits give low values",0.291 (active)
same,normalized growth,"locus YHR094C, strain hxt1, hits give low values",0.0585 (active)
same,normalized growth,"locus YHR129C, strain ARP1, hits give low values",0.058 (active)
same,normalized growth,"locus YHR142W, strain chs7, hits give low values",0.838 (active)
same,normalized growth,"locus YHR200W, strain rpn10, hits give low values",0.0601 (active)
same,normalized growth,"locus YIL066C, strain RNR3, hits give low values",0.0506 (active)
same,normalized growth,"locus YIL073C, strain SPO22, hits give low values",0.117 (active)
same,normalized growth,"locus YIL125W, strain kgd1, hits give low values",0.419 (active)
same,normalized growth,"locus YIR030C, strain dcg1, hits give low values",0.0593 (active)
same,normalized growth,"locus YJL092W, strain hpr5, hits give low values",1.02
same,normalized growth,"locus YJL095W, strain BCK1 (second series), hits give low values",1.02
same,normalized growth,"locus YJL095W, strain BCK1, hits give low values",0.0528 (active) and 0.292 (active)
same,normalized growth,"locus YJL115W, strain asf1, hits give low values",1.03
same,normalized growth,"locus YJL129C, strain trk1, hits give low values",1.02
same,normalized growth,"locus YJL134W, strain LCB3, hits give low values",0.0458 (active)
same,normalized growth,"locus YJL154C, strain vps35, hits give low values",1.03
same,normalized growth,"locus YJL164C, strain tpk1, hits give low values",0.934
same,normalized growth,"locus YJL166W, strain qcr8, hits give low values",0.639 (active)
same,normalized growth,"locus YJL168C, strain set2, hits give low values",0.0804 (active)
same,normalized growth,"locus YJL187C, strain SWE1 (second series), hits give low values",0.0592 (active)
same,normalized growth,"locus YJR043C, strain POL32, hits give low values",0.0645 (active)
same,normalized growth,"locus YJR066W, strain TOR1, hits give low values",0.368 (active)
